Test results from PubChem BioAssay.
Active and inactive are the calls of the source.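 The calls were made as follows, unless noted: active = viability at or below 10% of carrier control in both of two separate runs; inconclusive = viability at or below 10% in only one of the two runs; inactive = the rest.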

What was measured:
[1] = SK-BR-3 cell growth inhibitors, pilot screen, 24 h, human (AID 572); conditions: SK-BR-3 viability, CellTiter-Glo luminescence, at 10 µM, stronger effect = lower value;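 also: compound exposure lasted between 18 and 24 h rather than exactly 24 h; 100% = carrier-treated control wells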
[2] = HUVEC growth inhibition – cell-based, human, primary screen (AID 575;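 active = viability at or below 30% in both replicate assays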;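 also: 100% = median of untreated cell wells with 0.1% DMSO on each plate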); conditions: HUVEC proliferation, CellTiter-Glo luminescence, 72 h; at 10 µM; stronger effect = lower value
[3] = growth inhibitors of H69AR lung tumor, primary screen, human, duplicate replicates (AID 580;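 active = viability at or under a set limit in both replicates, limit being median viability minus 3 SD, cut at about 48% in these data, passing the limit was not always enough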;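 also: 100% = mean luminescence of untreated wells and 0% = no signal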); conditions: H69AR lung tumor cells viability, ATP luminescence, 72 h; at 10 µM; stronger effect = lower value
[4] = reversal of MRP1-mediated doxorubicin resistance, pilot screen, H69AR cells, doxorubicin co-treatment (AID 601;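 active = viability loss from added drug above about 55%, and viability with drug at most 40%, in both replicates, limit read from the data, passing the limit was not always enough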); conditions: CellTiter-Glo, 72 h, at 10 µM; for differential viability (reversal): stronger effect = higher value
[5] = 384-well plate pilot, post-Golgi transport modulator project, inhibition of yeast transport mutant growth (AID 636; in the data active = inhibition above about 31%); conditions: absorbance 615 nm, about 18 h, stronger effect = higher value
[6] = growth suppression of yeast trafficking mutant, preliminary HTS, modulators of trafficking downstream of Golgi apparatus project, 1536-format plate, OD 615 nm (AID 637; in the data active = inhibition above about 30%); conditions: yeast transport mutant growth, absorbance 615 nm, 18 h; stronger effect = higher value
[7] = H69AR cells + 2 uM doxorubicin, measured here: viability with 2 uM doxorubicin, stronger effect = lower value
[8] = H69AR cells, compound alone cytotoxicity

Row | SMILES | viability [1] | viability [2] | viability [3] | differential viability (reversal) ([4]; H69AR cells + 2 uM doxorubicin) | viability [4, 7] [%] | viability [4, 8] [%] | inhibition [5] | inhibition [6]
1 | O=c1c(O)c(-c2ccc(O)cc2O)oc2cc(O)cc(O)c12 | 94% (inactive) | 97.5% (inactive) | 97.4% (inactive) | -2.28% (inactive) | 99.6 | 97.4 | -3.77% (inactive) | -1.33% (inactive)
2 | CN(C)CCCN1c2ccccc2Sc2ccc(C(F)(F)F)cc21 | 4.5% (active) | 56.8% (inactive) |  | -39.3% (inactive) | 51 | 11.7 |  | 
3 | CSc1nnc(-c2ccccc2)n1C | 121% (inactive) | 102% (inactive) | 102% (inactive) | 6.17% (inactive) | 95.5 | 102 | -8.36% (inactive) | -0.55% (inactive)
4 | C/C=C(/C(=C/C)c1ccc(O)cc1)c1ccc(O)cc1 | 123% (inactive) | 54.9% (inactive) |  | -57.5% (inactive) | 85.2 | 27.6 | 0.65% (inactive) | 25% (inactive)
5 | CC(C)(C)c1ccc(C(O)CCCN2CCC(C(O)(c3ccccc3)c3ccccc3)CC2)cc1 (stereo unspecified) | 91% (inactive) | 1.7% (active) |  | 0.38% (inactive) | 1.16 | 1.54 | -1.95% (inactive) | -1% (inactive)
6 | CCCOc1ccc2nc(NC(=O)OC)[nH]c2c1 | 95% (inactive) | 37.3% (inactive) |  | -30.4% (inactive) | 57.3 | 26.9 | -0.52% (inactive) | -1.5% (inactive)
7 | Cc1ccc(Cn2c(=N)c(C(=O)NCc3ccco3)cc3c(=O)n4ccccc4nc32)cc1 | 78% (inactive) | 96.1% (inactive) |  | -0.275% (inactive) | 47.4 | 47.1 | -5.81% (inactive) | -4.36% (inactive)
8 | O=C(Nc1ccc2[nH]c3c(c2c1)CCCC3)c1ccco1 | 82% (inactive) | 73.1% (inactive) |  | -3.58% (inactive) | 66.7 | 63.1 | -8.67% (inactive) | -2.73% (inactive)
9 | CCn1c(=N)n(CC(=O)c2ccco2)c2ccccc21 | 95% (inactive) | 95.5% (inactive) |  | -38.3% (inactive) | 73.2 | 34.9 | -5.2% (inactive) | -4% (inactive)
10 | CCCn1nc(NC(=O)c2cccs2)c2cc3cc(OC)ccc3nc21 | 102% (inactive) | 56.4% (inactive) |  | -18.7% (inactive) | 81.8 | 63.1 | -6.58% (inactive) | 2.58% (inactive)
11 | COc1cc2cc(C(c3nnnn3C3CCCC3)N3CCCCCC3)c(=O)[nH]c2cc1OC (stereo unspecified) | 114% (inactive) | 92.3% (inactive) |  | -0.62% (inactive) | 59.7 | 59.1 | -3.87% (inactive) | -2.91% (inactive)
12 | O=C(c1cc2nc(-c3ccco3)cc(C(F)(F)F)n2n1)N1CCN(c2ccccn2)CC1 | 101% (inactive) | 66.5% (inactive) |  | -11.9% (inactive) | 66.1 | 54.3 | -3.2% (inactive) | 0.18% (inactive)
13 | CCOC(=O)c1c(NC(=O)COC(=O)c2c(C)noc2C)sc2c1CCC2 | 63% (inactive) | 35.6% (inactive) |  | 0.845% (inactive) | 47 | 47.8 | -8.36% (inactive) | -3.87% (inactive)
14 | COc1ccc(C(=O)Nc2ccc(Cl)c(Cl)c2)c(OC)n1 | 93% (inactive) | 83.2% (inactive) |  | -7.11% (inactive) | 47.6 | 40.5 | -8.53% (inactive) | -4.36% (inactive)
15 | O=C(Nc1ccccc1-c1nc2ccccc2o1)c1ccc2c(c1)OCCO2 | 112% (inactive) | 66.7% (inactive) |  | -12.7% (inactive) | 48.4 | 35.7 | -3.64% (inactive) | -4.44% (inactive)
16 | Cc1cc(C(=O)COc2cccc3cccnc23)c(C)n1C | 95% (inactive) | 80.9% (inactive) |  | -11.7% (inactive) | 70.8 | 59.1 | -2.67% (inactive) | -3.64% (inactive)
17 | CN(C)c1ccc(O)c2c1CC1CC3[C@@H](N(C)C)C(=O)C(C(N)=O)=C(O)[C@]3(O)C(=O)C1=C2O (stereo partly specified) | 92% (inactive) | 92.6% (inactive) |  | -6.56% (inactive) | 39.2 | 32.7 | 2.73% (inactive) | 29.7% (inactive)
18 | COc1cc(NC(=O)c2ccco2)c(OC)cc1NC(=O)CCC(=O)Nc1cc(C)cc(C)c1 | 106% (inactive) | 42.5% (inactive) |  | -16.3% (inactive) | 69.4 | 53.1 | -6.58% (inactive) | -0.95% (inactive)
19 | COC(=O)Nc1nc2ccc(C(=O)c3ccccc3)cc2[nH]1 | 109% (inactive) | 44.3% (inactive) |  | -47.3% (inactive) | 73.4 | 26.1 | 42.3% (active) | 90.2% (active)
20 | Cc1cc(C(=O)CSc2nc3ccccc3n2CCC#N)c(C)n1Cc1cccs1 | 58% (inactive) | 110% (inactive) |  | -1.21% (inactive) | 32.9 | 31.7 | -5.41% (inactive) | -3.09% (inactive)
21 | COc1ccc(CCn2c(=N)c(C(=O)NCc3ccco3)cc3c(=O)n4ccccc4nc32)cc1 | 73% (inactive) | 57.9% (inactive) |  | -8.4% (inactive) | 64.5 | 56.1 | -6.76% (inactive) | -8.33% (inactive)
22 | O=C1NC2c3ccccc3C(=O)N2c2c1cnn2-c1ccccc1 (stereo unspecified) | 98% (inactive) | 80.3% (inactive) |  | -35.4% (inactive) | 86 | 50.6 | 0.68% (inactive) | 0.91% (inactive)
23 | COc1cc2c(cc1NC(=O)CSc1nnc(Cc3cccs3)n1C)oc1ccccc12 | 74% (inactive) | 54.4% (inactive) |  | -12.1% (inactive) | 59.9 | 47.8 | 11.5% (inactive) | 4.36% (inactive)
